# Data reported in PubChem BioAssay AID1159580 (chemical genetic matrix, 2015).
# Where “and” joins values, the source holds several entries; their conditions need not be identical. Equal entries are not always repeated. About 2,000 (36%) of roughly 5,500 compounds were called active. About 18% were inconclusive and are not listed. The list shows a part of the results. Unmarked numbers belong to inactive results. Rule as the data show it: active = normalized growth mostly below about 0.91 (no sharp cut-off); inconclusive = no clear call, values can overlap the other calls; inactive = mostly above about 0.92.
# Assay: chemical genetic growth profiling, strain panel (AID 1159580);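 also: tested at 20 µM; growth read once vehicle control cultures reached saturation at 30 °C; 1 = growth at the plate median or of vehicle wells; lower values mean less growth of the strain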
# Conditions: S. cerevisiae deletion strains, growth OD
structure (smiles),measurement,setting,value
CC12CCC3C(=CCc4cc(O)ccc43)C1CCC2=O (stereo not given),normalized growth,"locus YAL021C, strain ccr4, stronger effect = lower value",0.932
same,normalized growth,"locus YAL026C, strain drs2, stronger effect = lower value",0.992
same,normalized growth,"locus YAL030W, strain snc1, stronger effect = lower value",0.998
same,normalized growth,"locus YBL061C, strain skt5, stronger effect = lower value",0.971
same,normalized growth,"locus YBR009C, strain hhf1, stronger effect = lower value",0.972
same,normalized growth,"locus YBR021W, strain FUR4, stronger effect = lower value",0.913
same,normalized growth,"locus YBR023C, strain chs3, stronger effect = lower value",0.974
same,normalized growth,"locus YBR171W, strain sec66, stronger effect = lower value",0.986
same,normalized growth,"locus YBR229C, strain ROT2, stronger effect = lower value",0.989
same,normalized growth,"locus YBR231C, strain swc5, stronger effect = lower value",0.978
same,normalized growth,"locus YBR279W, strain paf1, stronger effect = lower value",0.964
same,normalized growth,"locus YCL011C, strain gbp2, stronger effect = lower value",0.98
same,normalized growth,"locus YCL016C, strain dcc1, stronger effect = lower value",0.99
same,normalized growth,"locus YCL029C, strain bik1, stronger effect = lower value",0.995
same,normalized growth,"locus YCL061C, strain MRC1, stronger effect = lower value",0.965
same,normalized growth,"locus YCL069W, strain vba3, stronger effect = lower value",0.964
same,normalized growth,"locus YCR088W, strain abp1, stronger effect = lower value",0.981
same,normalized growth,"locus YDL005C, strain med2, stronger effect = lower value",0.959
same,normalized growth,"locus YDL035C, strain GPR1, stronger effect = lower value",0.898
same,normalized growth,"locus YDL040C, strain nat1, stronger effect = lower value",0.995
same,normalized growth,"locus YDL074C, strain BRE1, stronger effect = lower value",0.882
same,normalized growth,"locus YDL101C, strain DUN1, stronger effect = lower value",0.975
same,normalized growth,"locus YDL185W, strain tfp1, stronger effect = lower value",1.01
same,normalized growth,"locus YDL192W, strain arf1, stronger effect = lower value",0.956
same,normalized growth,"locus YDR001C, strain nth1, stronger effect = lower value",0.976
same,normalized growth,"locus YDR069C, strain doa4, stronger effect = lower value",0.966
same,normalized growth,"locus YDR101C, strain arx1, stronger effect = lower value",1.01
same,normalized growth,"locus YDR137W, strain rgp1, stronger effect = lower value",0.614 (active)
same,normalized growth,"locus YDR150W, strain NUM1, stronger effect = lower value",0.991
same,normalized growth,"locus YDR159W, strain sac3, stronger effect = lower value",0.978
same,normalized growth,"locus YDR162C, strain NBP2, stronger effect = lower value",0.515 (active)
same,normalized growth,"locus YDR195W, strain ref2",1.12
same,normalized growth,"locus YDR297W, strain sur2, stronger effect = lower value",0.983
same,normalized growth,"locus YDR318W, strain mcm21, stronger effect = lower value",0.962
same,normalized growth,"locus YDR334W, strain swr1, stronger effect = lower value",0.936
same,normalized growth,"locus YDR335W, strain msn5, stronger effect = lower value",0.925
same,normalized growth,"locus YDR388W, stronger effect = lower value",0.983
same,normalized growth,"locus YDR392W, strain spt3, stronger effect = lower value",0.937
same,normalized growth,"locus YDR502C, strain sam2, stronger effect = lower value",0.961
same,normalized growth,"locus YEL003W, strain gim4, stronger effect = lower value",0.945
same,normalized growth,"locus YEL037C, strain rad23, stronger effect = lower value",0.99
same,normalized growth,"locus YEL061C, strain CIN8 (second series), stronger effect = lower value",0.957
same,normalized growth,"locus YEL061C, strain CIN8, stronger effect = lower value",0.967
same,normalized growth,"locus YER015W, strain faa2, stronger effect = lower value",0.938
same,normalized growth,"locus YER016W, strain bim1, stronger effect = lower value",0.976
same,normalized growth,"locus YER110C, stronger effect = lower value",0.993
same,normalized growth,"locus YER111C, strain swi4, stronger effect = lower value",0.989
same,normalized growth,"locus YER155C, strain BEM2 (second series), stronger effect = lower value",0.987
same,normalized growth,"locus YER155C, strain BEM2, stronger effect = lower value",0.994
same,normalized growth,"locus YER167W, strain BCK2, stronger effect = lower value",0.988
same,normalized growth,"locus YFR010W, strain ubp6, stronger effect = lower value",0.964
same,normalized growth,"locus YGL078C, strain dbp3, stronger effect = lower value",1
same,normalized growth,"locus YGL086W, strain mad1, stronger effect = lower value",0.949
same,normalized growth,"locus YGL167C, strain pmr1, stronger effect = lower value",0.96
same,normalized growth,"locus YGL173C, strain kem1, stronger effect = lower value",0.959
same,normalized growth,"locus YGL227W, strain vid30, stronger effect = lower value",0.989
same,normalized growth,"locus YGL240W, strain doc1, stronger effect = lower value",0.946
same,normalized growth,"locus YGL248W, strain PDE1, stronger effect = lower value",0.936
same,normalized growth,"locus YGL253W, strain hxk2, stronger effect = lower value",0.961
same,normalized growth,"locus YGR078C, strain PAC10, stronger effect = lower value",0.903
same,normalized growth,"locus YGR135W, strain pre9, stronger effect = lower value",0.952
same,normalized growth,"locus YGR229C, strain SMI1, stronger effect = lower value",0.964
same,normalized growth,"locus YGR252W, strain gcn5, stronger effect = lower value",0.882
same,normalized growth,"locus YHR013C, strain ard1, stronger effect = lower value",0.994
same,normalized growth,"locus YHR027C, strain rpn1, stronger effect = lower value",0.976
same,normalized growth,"locus YHR030C, strain SLT2, stronger effect = lower value",0.981 and 1.03
same,normalized growth,"locus YHR079C, strain IRE1 (second series), stronger effect = lower value",1.01
same,normalized growth,"locus YHR079C, strain IRE1, stronger effect = lower value",1.03
same,normalized growth,"locus YHR094C, strain hxt1, stronger effect = lower value",1.01
same,normalized growth,"locus YHR129C, strain ARP1, stronger effect = lower value",0.968
same,normalized growth,"locus YHR142W, strain chs7, stronger effect = lower value",0.929
same,normalized growth,"locus YHR200W, strain rpn10, stronger effect = lower value",1
same,normalized growth,"locus YIL066C, strain RNR3, stronger effect = lower value",0.881
same,normalized growth,"locus YIL073C, strain SPO22, stronger effect = lower value",0.897
same,normalized growth,"locus YIL125W, strain kgd1, stronger effect = lower value",0.994
same,normalized growth,"locus YIR030C, strain dcg1, stronger effect = lower value",0.993
same,normalized growth,"locus YJL092W, strain hpr5, stronger effect = lower value",0.993
same,normalized growth,"locus YJL095W, strain BCK1 (second series), stronger effect = lower value",0.982
same,normalized growth,"locus YJL095W, strain BCK1, stronger effect = lower value",0.819 and 1.04
same,normalized growth,"locus YJL115W, strain asf1, stronger effect = lower value",0.97
same,normalized growth,"locus YJL129C, strain trk1, stronger effect = lower value",0.965
same,normalized growth,"locus YJL134W, strain LCB3, stronger effect = lower value",0.988
same,normalized growth,"locus YJL154C, strain vps35, stronger effect = lower value",0.983
same,normalized growth,"locus YJL164C, strain tpk1, stronger effect = lower value",0.964
same,normalized growth,"locus YJL166W, strain qcr8, stronger effect = lower value",0.952
same,normalized growth,"locus YJL168C, strain set2, stronger effect = lower value",0.994
same,normalized growth,"locus YJL187C, strain SWE1 (second series), stronger effect = lower value",0.928
same,normalized growth,"locus YJR043C, strain POL32, stronger effect = lower value",0.933
same,normalized growth,"locus YJR066W, strain TOR1, stronger effect = lower value",0.99
same,normalized growth,"locus YKL009W, strain mrt4, stronger effect = lower value",0.948
same,normalized growth,"locus YKL068W, stronger effect = lower value",0.995
same,normalized growth,"locus YKL085W, strain MDH1 (second series), stronger effect = lower value",0.98
same,normalized growth,"locus YKL085W, strain MDH1, stronger effect = lower value",0.98
same,normalized growth,"locus YKL160W, strain elf1, stronger effect = lower value",0.942
same,normalized growth,"locus YKL190W, strain CNB1, stronger effect = lower value",0.977
same,normalized growth,"locus YKR001C, strain vps1, stronger effect = lower value",0.908
same,normalized growth,"locus YKR091W, strain srl3, stronger effect = lower value",0.98
same,normalized growth,"locus YLL001W, strain dnm1, stronger effect = lower value",0.94
same,normalized growth,"locus YLL026W, stronger effect = lower value",0.988
same,normalized growth,"locus YLL041C, strain sdh2, stronger effect = lower value",0.974
same,normalized growth,"locus YLR027C, strain aat2, stronger effect = lower value",0.968
same,normalized growth,"locus YLR039C, strain RIC1, stronger effect = lower value",0.397 (active)
same,normalized growth,"locus YLR058C, strain SHM2, stronger effect = lower value",0.958
same,normalized growth,"locus YLR102C, strain apc9, stronger effect = lower value",1.02
same,normalized growth,"locus YLR113W, strain HOG1, stronger effect = lower value",1.07
same,normalized growth,"locus YLR221C, strain rsa3, stronger effect = lower value",0.956
same,normalized growth,"locus YLR258W, strain gsy2, stronger effect = lower value",0.968
same,normalized growth,"locus YLR262C, strain YPT6 (second series), stronger effect = lower value",0.598 (active)
same,normalized growth,"locus YLR262C, strain YPT6, stronger effect = lower value",0.377 (active)
same,normalized growth,"locus YLR268W, strain sec22, stronger effect = lower value",0.973
same,normalized growth,"locus YLR320W, strain mms22, stronger effect = lower value",0.94
same,normalized growth,"locus YLR330W, strain CHS5, stronger effect = lower value",0.979
same,normalized growth,"locus YLR342W, strain FKS1 (second series), stronger effect = lower value",0.76 (active)
same,normalized growth,"locus YLR342W, strain FKS1, stronger effect = lower value",0.914
same,normalized growth,"locus YLR357W, strain rsc2, stronger effect = lower value",1.02
same,normalized growth,"locus YLR370C, strain arc18, stronger effect = lower value",0.98
same,normalized growth,"locus YLR371W, strain rom2, stronger effect = lower value",0.986
same,normalized growth,"locus YLR384C, strain iki3, stronger effect = lower value",0.96
same,normalized growth,"locus YLR418C, strain cdc73, stronger effect = lower value",0.905
same,normalized growth,"locus YML016C, strain PPZ1, stronger effect = lower value",0.973
same,normalized growth,"locus YML032C, strain rad52, stronger effect = lower value",0.958
same,normalized growth,"locus YML120C, strain ndi1, stronger effect = lower value",0.971
same,normalized growth,"locus YML124C, strain tub3, stronger effect = lower value",0.995
same,normalized growth,"locus YMR058W, strain fet3, stronger effect = lower value",0.959
same,normalized growth,"locus YMR078C, strain ctf18, stronger effect = lower value",0.994
same,normalized growth,"locus YMR125W, strain sto1, stronger effect = lower value",0.988
same,normalized growth,"locus YMR129W, stronger effect = lower value",0.987
same,normalized growth,"locus YMR205C, strain PFK2, stronger effect = lower value",0.945
same,normalized growth,"locus YMR223W, strain ubp8, stronger effect = lower value",0.973
same,normalized growth,"locus YMR231W, strain pep5, stronger effect = lower value",0.969
same,normalized growth,"locus YMR307W, strain GAS1, stronger effect = lower value",0.763
same,normalized growth,"locus YNL067W, strain RPL9B, stronger effect = lower value",0.935
same,normalized growth,"locus YNL071W, strain lat1, stronger effect = lower value",0.978
same,normalized growth,"locus YNL128W, strain TEP1, stronger effect = lower value",0.967
same,normalized growth,"locus YNL183C, strain NPR1, stronger effect = lower value",0.986
same,normalized growth,"locus YNL209W, strain ssb2, stronger effect = lower value",0.973
same,normalized growth,"locus YNL233W, strain BNI4, stronger effect = lower value",0.936
same,normalized growth,"locus YNL248C, strain rpa49, stronger effect = lower value",0.908
same,normalized growth,"locus YNL250W, strain rad50, stronger effect = lower value",0.992
same,normalized growth,"locus YNL271C, strain bni1, stronger effect = lower value",0.974
same,normalized growth,"locus YNL298W, strain CLA4, stronger effect = lower value",0.963
same,normalized growth,"locus YNL307C, strain MCK1, stronger effect = lower value",0.826 (active)
same,normalized growth,"locus YNL322C, strain KRE1 (second series), stronger effect = lower value",0.984
same,normalized growth,"locus YNL322C, strain KRE1, stronger effect = lower value",0.988
same,normalized growth,"locus YNR049C, strain mso1, stronger effect = lower value",0.987
same,normalized growth,"locus YNR052C, strain pop2, stronger effect = lower value",0.901 (active)
same,normalized growth,"locus YOL006C, strain TOP1, stronger effect = lower value",0.618
same,normalized growth,"locus YOL012C, strain htz1",1.37
same,normalized growth,"locus YOL147C, strain pex11, stronger effect = lower value",1
same,normalized growth,"locus YOR001W, strain rrp6, stronger effect = lower value",0.955
same,normalized growth,"locus YOR061W, strain CKA2, stronger effect = lower value",0.971
same,normalized growth,"locus YOR069W, strain VPS5, stronger effect = lower value",0.978
same,normalized growth,"locus YOR070C, strain gyp1, stronger effect = lower value",0.979
same,normalized growth,"locus YOR080W, strain dia2, stronger effect = lower value",0.963
same,normalized growth,"locus YOR083W, strain WHI5, stronger effect = lower value",0.934
same,normalized growth,"locus YOR106W, strain vam3, stronger effect = lower value",0.902
same,normalized growth,"locus YOR136W, strain idh2, stronger effect = lower value",1.01
same,normalized growth,"locus YOR144C, strain elg1, stronger effect = lower value",0.993
same,normalized growth,"locus YOR184W, strain ser1, stronger effect = lower value",0.81 (active)
same,normalized growth,"locus YOR231W, strain MKK1, stronger effect = lower value",1.04
same,normalized growth,"locus YOR265W, strain rbl2, stronger effect = lower value",0.977
same,normalized growth,"locus YOR270C, strain vph1, stronger effect = lower value",0.852
same,normalized growth,"locus YOR290C, strain snf2, stronger effect = lower value",0.961
same,normalized growth,"locus YOR316C, strain cot1, stronger effect = lower value",0.987
same,normalized growth,"locus YPL051W, strain arl3, stronger effect = lower value",0.916
same,normalized growth,"locus YPL055C, strain LGE1, stronger effect = lower value",0.89
same,normalized growth,"locus YPL078C, strain atp4, stronger effect = lower value",0.908
same,normalized growth,"locus YPL106C, strain sse1, stronger effect = lower value",0.992
same,normalized growth,"locus YPL240C, strain hsp82, stronger effect = lower value",0.986
same,normalized growth,"locus YPL256C, strain CLN2, stronger effect = lower value",1.06
same,normalized growth,"locus YPR119W, strain clb2, stronger effect = lower value",1
same,normalized growth,"locus YPR141C, strain kar3, stronger effect = lower value",0.996
same,normalized growth,"locus YPR163C, strain tif3, stronger effect = lower value",0.875 (active)
same,normalized growth,"locus YPR167C, strain met16, stronger effect = lower value",0.975
same,normalized growth,"strain wtn01, stronger effect = lower value",0.986
